S1P4 antagonist = human S1P4 receptor antagonism | S1P4-expressing cells, antagonist mode, reporter read-out | 220,000 tested, 0.26% active | O95977 | inhibition, % at 4.98 µM; in the data active means inhibition above about 29%;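 further: 0% = wells stimulated with agonist and 100% = vehicle wells without agonist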
S1P3 antagonist = S1P3 (human) receptor antagonism; CHO S1P3 NFAT-BLA reporter, FRET fluorescence, antagonist mode; inhibition, % at 4.98 µM; 170,000 tested, 0.27% active; AID 485;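 active means inhibition above the plate cutoff, the mean inhibition of test wells on that plate plus 3 SD, cut at about 28% in these data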;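 further: cells challenged with S1P at its EC80 of 0.8 µM; blue over green emission ratio from cleaved BLA substrate after 4 h stimulation; 0% = S1P-stimulated wells and 100% = unstimulated DMSO-only wells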
Insulin prom inh = TRM-6 insulin promoter activity inhibition | TRM-6 cells (human fetal islet line), insulin promoter-eGFP reporter, imaging; reporter expression induced with tamoxifen | inhibition, % at 2 µM | 130,000 tested, 0.9% active | AID 1273;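 active means inhibition above the mean plus 3 SD, with well images judged a real hit on visual review, cut at about 60% in these data, passing the limit was not always enough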
EP2 antag = inhibitors of human EP2 prostaglandin E2 receptor; 260,000 tested, 0.52% active; AID 1422; C6 glioma cells expressing human EP2, cAMP TR-FRET; cells stimulated with saturating PGE2; P43116; inhibition, % at 25 µM;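 active means percent inhibition above 40 after rounding to a whole number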;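 further: rat C6 glioma host cells with rolipram phosphodiesterase inhibitor present; the protocol text gives 20 µM as final concentration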
Target sequence (P43116 whole entry, looked up): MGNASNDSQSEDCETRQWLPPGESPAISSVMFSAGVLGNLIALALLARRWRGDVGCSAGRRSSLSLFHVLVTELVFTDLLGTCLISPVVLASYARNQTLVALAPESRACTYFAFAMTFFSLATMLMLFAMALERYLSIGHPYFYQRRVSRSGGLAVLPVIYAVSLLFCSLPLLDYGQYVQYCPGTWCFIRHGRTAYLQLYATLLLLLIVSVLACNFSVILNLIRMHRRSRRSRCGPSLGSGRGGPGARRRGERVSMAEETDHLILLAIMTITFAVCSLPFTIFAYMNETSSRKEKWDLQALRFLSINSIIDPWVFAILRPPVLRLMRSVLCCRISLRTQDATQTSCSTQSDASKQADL
EP2 mod = modulators of human EP2 prostaglandin E2 receptor; P43116; EP2-expressing cells, cAMP HTRF FRET, PGE2 co-stimulation; induction, % at 25 µM; 260,000 tested, 0.83% active;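 active means compounds whose cAMP rise, as percent of the full-agonist control response, exceeds 60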;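 further: rat C6 glioma line stably carrying human EP2 under a CMV promoter; the protocol text gives 20 µM as final concentration; 100% = response of wells given 1 µM PGE2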
S1P4 agonist = agonists of human S1P4 receptor | O95977 | S1P4-expressing cell line, agonist reporter assay | activation, % at 4.98 µM | 220,000 tested, 0.35% active; in the data active means activation above about 11%;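 further: 0% = DMSO vehicle and 100% = reference agonist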
EP2 confirm = human EP2 receptor cAMP induction, negative in counter-screens | shares compounds with EP2 mod | 1,300 tested, 47% active | C6 glioma EP2 cells, cAMP HTRF induction; plus low (about EC15) PGE2 agonist | AID 1080 | calls only at 20 µM (by protocol);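 active means cAMP induction above 50% in the main assay while under 30% in all four parallel counter assays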;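 further: rat C6 glioma cells stably expressing human EP2 receptor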
Numbers without * were called inactive; i = inactive; x = no result given; + = active, no number; ! = a repeat was not active. Shown are actives, neighbours in structure and some others; about 2.4% of the full set was active somewhere.

SMILES	S1P4 antagonist	S1P3 antagonist	Insulin prom inh	EP2 antag	EP2 mod	S1P4 agonist	EP2 confirm
CC1=CC(C)(C)N(C(=O)c2ccccc2)c2ccccc21	4	18	18	4	72*	-1	i
O=S(=O)(c1cccs1)N1CCN(CC(O)COc2cccc(Br)c2)CC1 (stereo unspecified)	20	x	-59	6	-14	1	x
O=C(Cn1nnc(-c2cccs2)n1)N1CCCc2ccccc21	x	x	x	12	-88	x	x
Nc1ccc(S(=O)(=O)N2CCCC(C(=O)O)C2)cc1 (stereo unspecified)	x	x	x	10	12	x	x
COc1ccc(OC)c(NC(=O)CSc2nc3cccnc3n2Cc2ccccc2)c1	x	x	x	9	46	x	x
CCn1c2ccccc2c2cc(/C=N/n3c(C)nnc3C)ccc21	-1	x	x	8	94*	-2	+
c1ccc(-c2nn3c(-c4ccccc4)nnc3s2)cc1	-12	-2	15	3	74*	1	+
O=C(O)COc1ccc2occ(C(=O)c3ccccc3)c2c1	-22	11	-3	6	66*	1	+
COc1ccc(-c2noc(-c3ccccc3-c3ccccc3)n2)cc1OC	-15	-18	-8	x	77*	0	+
O=C(CCn1nnc2ccccc21)NC1(c2ccc(F)cc2)CCCC1	x	x	x	6	-6	x	x
CCN1CCN(CCC2Oc3cc([N+](=O)[O-])ccc3NC2=O)CC1 (stereo unspecified)	-4	-16	x	4	4	2	x
CC(=O)N1c2ccccc2C(C)(c2ccccc2)CC1(C)C (stereo unspecified)	3	x	0	8	78*	-1	+
CC1(C)CN=C(N(Cc2ccccc2)C(=O)Nc2ccccc2)S1	11	-14	-14	12	41	1	x
Cc1cc(C)c2c(c1)c(C)cc1nnc(SCC(=O)OC(C)C)n12	x	x	x	6	-15	x	x
CN(/N=C/C=C/c1ccccc1)C1=NS(=O)(=O)c2ccccc21	5	-23	x	3	82*	2	+
CCCCc1nc(SCCOC)c2c(=O)n(C)c(=O)n(C)c2n1	3	-13	x	6	59	1	i
CCc1ccc2[nH]c(=O)c(CN(Cc3ccccc3)C(CC)c3nnnn3C(C)(C)CC)cc2c1 (stereo unspecified)	x	x	x	8	-16	x	x
c1cncc(Nc2nc(-c3ccncc3)cs2)c1	-12	12	4	1	5	-1	x
CCC1CCc2c(sc3ncnc(N4CCOCC4)c23)C1 (stereo unspecified)	6	-1	17	14	58	1	+
CCc1nn(CC(=O)N2CCCCC2)c(=O)c2cc3oc(C)cc3n12	x	x	x	x	-43	x	x
O=c1[nH]ncc2c3ccccc3n(Cc3cccc(Cl)c3)c12	-14	-4	0	8	60	1	i
CCc1ccccc1NC(=O)/C(=C/c1ccco1)c1ccccc1	19	x	-31	5	68*	0	+
COCCCNC(=O)c1cc2c(=O)n3cc(C)ccc3nc2n(CCCOC)c1=N	x	x	x	10	-25	x	x
C=CCSc1nc2ccccc2n1S(=O)(=O)c1ccc(Cl)cc1	-13	x	72	11	75*	3	i
COc1cc2c(cc1OC)CN(c1ccc(-c3ccccc3OC)nn1)CC2	0	17	x	4	65*!	0	i
SMILES	S1P4 antagonist	S1P3 antagonist	Insulin prom inh	EP2 antag	EP2 mod	S1P4 agonist	EP2 confirm
CCOc1ccc(Cc2n[nH]c(=S)n2Cc2ccccc2)cc1	-21	-5	x	3	66*	0	i
COc1ccc(C2(O)C3CCCC2CN(Cc2ccc(OC)cc2OC)C3)cc1 (stereo unspecified)	x	x	x	4	-44	x	x
COC(=O)c1c(NC(=O)Cc2cccs2)sc(C)c1C	-14	-3	x	6	56	0	i
Cc1ccc(CN2CCN(Cc3cn[nH]c3-c3ccccc3)CC2CCO)o1 (stereo unspecified)	-7	-8	10	4	-2	3	x
CC1CCN(c2ccccc2NC(=O)c2ccc(F)cc2)CC1	4	x	-34	2	75*	1	i
CC(C)c1nnc(NC(=O)Cc2cccc3ccccc23)s1	x	x	x	9	29	x	x
C/C(=C\c1ccc(C(=O)O)cc1)c1ccc2c(c1)C(C)(C)CCC2(C)C	x	x	x	18	53	x	+
CCOC(=O)c1c(NC(=O)CN2C(=O)NC3(CCCCCC3)C2=O)sc(C)c1-c1ccc(C)cc1	-10	5	31	13	68*	1	+
c1cc2c3c(cccc3c1)C(N1CCN(C3=Nc4cccc5cccc3c45)CC1)=N2	-18	x	7	x	x	1	x
CS(=O)(=O)N1CCCc2cc(C(O)CN3CCC4CCCCC4C3)ccc21 (stereo unspecified)	x	x	x	1	-85	x	x
O=C(Nc1ccccc1N1CCN(c2ccccc2)CC1)C12CC3CC(CC(C3)C1)C2	-10	x	12	9	68*	0	i
CS(=O)(=O)c1ccc(C(=O)Nc2ccc(N3CCOCC3)cc2)c(Cl)c1	5	6	x	4	-28	2	x
COc1ccc(-n2c(COc3cccc4ccccc34)nnc2SCC(=O)NCc2ccco2)cc1	4	x	-12	12	66*	-3	i
CCCOc1ccc(C2C3=C(CCCC3=O)N(C)C3=C2C(=O)CCC3)cc1OCC	x	x	x	14	19	x	x
O=C(Cc1cccs1)Nc1cccc(C(=O)O)c1	x	x	x	13	7	x	x
O=C(CN1CCCCCC1)Nc1ccccc1Oc1ccccc1	1	-7	x	9	70*	-3	+
CCSc1cc(N2CCOCC2)nc(-c2ccccc2)n1	-11	6	x	4	65*	1	+
COc1ccc(C2/C(=C(/O)c3ccc(Cl)cc3)C(=O)C(=O)N2CC(C)O)c(OC)c1 (stereo unspecified)	x	x	x	13	10	x	x
C#CCOc1c(Cl)cc(C2C(C#N)=C(N)OC3=C2C(=O)CCC3)cc1Cl (stereo unspecified)	x	x	x	10	-53	x	x
CCCSc1nc(N2CCOCC2)c2c(c1C#N)CCCC2	-8	x	0	15	66*	1	+
C=CCC(NCc1ccccc1)c1ccc(Cl)cc1 (stereo unspecified)	-11	15	-18	1	72*	0	i
COc1ccc(CN2Cc3cc4ccc(OC)cc4nc3OC(C)C2=O)cc1 (stereo unspecified)	x	x	x	x	-59	x	x
Cc1ccc(S(=O)(=O)NCCc2ccccc2)cc1	-7	x	-29	9	19	-5	x
CCC(=O)N(Cc1ccc(F)cc1)Cc1cc2cc(OC)c(OC)cc2[nH]c1=O	x	x	x	6	-3	x	x

From PubChem BioAssay
